Reference: publication PMC7862700, “An all-to-all approach to the identification of sequence-specific readers for epigenetic DNA modifications on cytosine”

What was measured:
Assay in all cases: DAPPL (digital affinity profiling via proximity ligation, sequencing); 10 mM Tris-HCl pH 7.5, 50 mM NaCl, 1 mM DTT, 4% glycerol, room temperature, 30 min; GST-TFs on glutathione beads, 16-mer random dsDNA library, 0.1% formaldehyde crosslink after washing; high values mean tight binding
FEV = target: T1, FEV (Homo sapiens, UniProt Q99581 1-238); details: protein: recombinant; tags: N-terminal GST; dsDNA, one strand shown
T1 sequence: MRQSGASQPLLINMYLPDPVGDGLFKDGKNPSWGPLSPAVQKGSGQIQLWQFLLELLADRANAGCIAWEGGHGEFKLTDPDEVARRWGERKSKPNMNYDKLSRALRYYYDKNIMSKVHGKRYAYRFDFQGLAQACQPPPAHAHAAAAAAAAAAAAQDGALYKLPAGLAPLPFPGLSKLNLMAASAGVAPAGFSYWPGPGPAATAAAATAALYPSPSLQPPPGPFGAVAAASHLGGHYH
Summary of the method: (§1)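 Binding signal is given per hexamer as its read frequency for a factor divided by its frequency in the tag-only sample. GST-fused human transcription factors were expressed in yeast, captured on glutathione beads, barcoded with DNA and pooled with that sample, then incubated with 200 nmole of a 16-mer random double-stranded DNA library in Tris/NaCl/DTT/glycerol buffer for 30 min at room temperature. The pools were then washed, crosslinked, proximity-ligated, amplified by PCR and sequenced on an Illumina NextSeq500.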

ETV5 = ETV5 (Homo sapiens, UniProt P41161 1-510); details: protein: recombinant; tags: N-terminal GST; dsDNA, one strand shown
Summary of the method: as §1

HSF1 = HSF1 (Homo sapiens, UniProt Q00613 1-529); details: protein: recombinant; tags: N-terminal GST; chain copies: 3; dsDNA, one strand shown
Summary of the method: as §1

SPIC = target: T2, SPIC (Homo sapiens, UniProt Q8N5J4 1-248); details: protein: recombinant; tags: N-terminal GST; dsDNA, one strand shown
T2 sequence: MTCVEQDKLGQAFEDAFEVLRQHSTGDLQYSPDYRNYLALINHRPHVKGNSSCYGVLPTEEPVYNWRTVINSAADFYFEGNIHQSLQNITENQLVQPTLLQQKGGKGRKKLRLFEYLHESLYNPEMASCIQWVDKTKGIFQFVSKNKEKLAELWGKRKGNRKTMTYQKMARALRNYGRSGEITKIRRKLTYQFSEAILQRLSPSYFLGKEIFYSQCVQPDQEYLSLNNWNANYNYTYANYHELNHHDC
Summary of the method: as §1

ELF4 = ELF4 (Homo sapiens, UniProt Q99607 1-663); details: protein: recombinant; tags: N-terminal GST; dsDNA, one strand shown
Summary of the method: as §1

ELK4 = target: T3, ELK4 (Homo sapiens, UniProt P28324-2 1-405); details: protein: recombinant; tags: N-terminal GST; dsDNA, one strand shown
T3 sequence: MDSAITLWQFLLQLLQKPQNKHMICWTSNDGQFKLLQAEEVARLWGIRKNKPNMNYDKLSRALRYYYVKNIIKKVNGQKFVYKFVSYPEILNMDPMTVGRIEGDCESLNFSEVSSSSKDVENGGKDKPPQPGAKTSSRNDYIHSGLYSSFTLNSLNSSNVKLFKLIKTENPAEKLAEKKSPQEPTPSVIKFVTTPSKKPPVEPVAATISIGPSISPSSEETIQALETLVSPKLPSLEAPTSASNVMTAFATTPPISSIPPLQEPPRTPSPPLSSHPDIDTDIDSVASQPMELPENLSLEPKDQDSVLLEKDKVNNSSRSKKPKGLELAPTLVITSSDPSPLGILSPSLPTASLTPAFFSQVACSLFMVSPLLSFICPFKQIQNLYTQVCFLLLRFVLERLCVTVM
Summary of the method: as §1

ETV2 = target: T4, ETV2 (Homo sapiens, UniProt O00321 1-342); details: protein: recombinant; tags: N-terminal GST; dsDNA, one strand shown
T4 sequence: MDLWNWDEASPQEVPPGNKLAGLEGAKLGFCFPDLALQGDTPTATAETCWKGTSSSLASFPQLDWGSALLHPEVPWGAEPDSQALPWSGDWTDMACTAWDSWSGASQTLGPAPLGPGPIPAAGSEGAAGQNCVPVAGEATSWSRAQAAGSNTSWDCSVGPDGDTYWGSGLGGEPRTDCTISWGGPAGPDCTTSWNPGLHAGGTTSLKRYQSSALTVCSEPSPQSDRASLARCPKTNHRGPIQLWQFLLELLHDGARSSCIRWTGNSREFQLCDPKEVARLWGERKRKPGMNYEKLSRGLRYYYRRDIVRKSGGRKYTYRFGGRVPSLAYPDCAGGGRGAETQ
Summary of the method: as §1

ELF3 = target: T5, ELF3 (Homo sapiens, UniProt P78545 1-371); details: protein: recombinant; tags: N-terminal GST; dsDNA, one strand shown
T5 sequence: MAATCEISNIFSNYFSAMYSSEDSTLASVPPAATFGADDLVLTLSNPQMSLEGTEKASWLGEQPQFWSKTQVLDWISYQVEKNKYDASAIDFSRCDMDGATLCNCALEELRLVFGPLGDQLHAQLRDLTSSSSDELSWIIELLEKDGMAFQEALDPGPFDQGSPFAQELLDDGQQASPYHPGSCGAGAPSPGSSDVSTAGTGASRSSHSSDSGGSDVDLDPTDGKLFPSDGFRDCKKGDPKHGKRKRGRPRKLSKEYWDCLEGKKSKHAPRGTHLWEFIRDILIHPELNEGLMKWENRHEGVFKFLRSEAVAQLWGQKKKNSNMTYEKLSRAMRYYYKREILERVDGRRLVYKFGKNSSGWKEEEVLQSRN
Summary of the method: as §1

CRX = CRX (Homo sapiens, UniProt O43186 1-299); details: protein: recombinant; tags: N-terminal GST; dsDNA, one strand shown
Summary of the method: as §1

ETV1 = ETV1 (Homo sapiens, UniProt P50549 1-477); details: protein: recombinant; tags: N-terminal GST; dsDNA, one strand shown
Summary of the method: as §1

ERF = target: T6, ERF (Homo sapiens, UniProt P50548 1-548); details: protein: recombinant; tags: N-terminal GST; dsDNA, one strand shown
T6 sequence: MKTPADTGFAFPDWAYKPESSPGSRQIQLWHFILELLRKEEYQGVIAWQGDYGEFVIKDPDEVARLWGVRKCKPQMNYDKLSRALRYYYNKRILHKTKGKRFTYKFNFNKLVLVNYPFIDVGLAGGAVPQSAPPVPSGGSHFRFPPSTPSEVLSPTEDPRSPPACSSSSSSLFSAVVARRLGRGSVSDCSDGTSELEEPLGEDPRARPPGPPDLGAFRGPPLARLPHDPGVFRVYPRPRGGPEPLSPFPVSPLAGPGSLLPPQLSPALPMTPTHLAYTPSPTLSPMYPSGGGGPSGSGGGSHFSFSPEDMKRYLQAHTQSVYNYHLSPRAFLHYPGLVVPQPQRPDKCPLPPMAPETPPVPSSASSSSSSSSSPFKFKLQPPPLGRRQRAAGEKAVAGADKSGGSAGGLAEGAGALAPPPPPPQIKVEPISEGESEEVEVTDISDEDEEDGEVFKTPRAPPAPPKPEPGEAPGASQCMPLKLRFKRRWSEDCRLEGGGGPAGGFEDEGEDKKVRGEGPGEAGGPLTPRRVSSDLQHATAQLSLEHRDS
Summary of the method: as §1

ETV3L = target: T7, ETV3L (Homo sapiens, UniProt Q6ZN32 1-361); details: protein: recombinant; tags: N-terminal GST; dsDNA, one strand shown
T7 sequence: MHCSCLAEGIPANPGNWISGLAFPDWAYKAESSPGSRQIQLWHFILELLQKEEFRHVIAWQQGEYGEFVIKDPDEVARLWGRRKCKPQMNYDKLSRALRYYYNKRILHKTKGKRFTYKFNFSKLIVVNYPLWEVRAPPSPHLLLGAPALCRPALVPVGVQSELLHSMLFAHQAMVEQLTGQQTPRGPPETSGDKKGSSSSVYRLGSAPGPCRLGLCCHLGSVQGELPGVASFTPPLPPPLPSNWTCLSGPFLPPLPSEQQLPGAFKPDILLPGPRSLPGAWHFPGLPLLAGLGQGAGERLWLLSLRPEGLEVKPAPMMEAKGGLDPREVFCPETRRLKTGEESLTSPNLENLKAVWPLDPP
Summary of the method: as §1

ETS2 = target: T8, ETS2 (Homo sapiens, UniProt P15036 1-469); details: protein: recombinant; tags: N-terminal GST; dsDNA, one strand shown
T8 sequence: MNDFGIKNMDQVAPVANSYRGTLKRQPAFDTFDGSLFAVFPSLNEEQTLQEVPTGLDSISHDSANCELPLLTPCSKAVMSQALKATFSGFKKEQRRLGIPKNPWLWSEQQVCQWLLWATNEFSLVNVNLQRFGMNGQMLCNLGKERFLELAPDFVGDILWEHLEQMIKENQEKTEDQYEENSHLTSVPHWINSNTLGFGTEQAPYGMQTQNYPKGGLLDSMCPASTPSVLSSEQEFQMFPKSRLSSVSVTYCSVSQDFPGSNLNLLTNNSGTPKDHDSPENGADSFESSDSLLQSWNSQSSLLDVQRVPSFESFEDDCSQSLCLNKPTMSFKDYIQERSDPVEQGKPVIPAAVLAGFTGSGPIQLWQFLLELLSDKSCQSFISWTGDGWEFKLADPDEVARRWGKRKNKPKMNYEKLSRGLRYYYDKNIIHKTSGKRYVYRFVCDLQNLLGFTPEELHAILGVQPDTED
Summary of the method: as §1

SPDEF = target: T9, SPDEF (Homo sapiens, UniProt O95238 1-335); details: protein: recombinant; tags: N-terminal GST; dsDNA, one strand shown
T9 sequence: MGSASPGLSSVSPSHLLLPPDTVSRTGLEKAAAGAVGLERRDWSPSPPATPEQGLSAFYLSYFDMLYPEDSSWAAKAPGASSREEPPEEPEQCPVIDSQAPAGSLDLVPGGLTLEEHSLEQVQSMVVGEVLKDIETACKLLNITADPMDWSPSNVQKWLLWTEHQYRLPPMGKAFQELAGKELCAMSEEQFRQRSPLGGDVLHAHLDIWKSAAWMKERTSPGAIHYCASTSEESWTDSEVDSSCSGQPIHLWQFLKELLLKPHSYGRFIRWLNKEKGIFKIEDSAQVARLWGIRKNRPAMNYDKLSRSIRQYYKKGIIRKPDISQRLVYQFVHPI
Summary of the method: as §1

ETV7 = target: T10, ETV7 (Homo sapiens, UniProt Q9Y603 1-341); details: protein: recombinant; tags: N-terminal GST; dsDNA, one strand shown
T10 sequence: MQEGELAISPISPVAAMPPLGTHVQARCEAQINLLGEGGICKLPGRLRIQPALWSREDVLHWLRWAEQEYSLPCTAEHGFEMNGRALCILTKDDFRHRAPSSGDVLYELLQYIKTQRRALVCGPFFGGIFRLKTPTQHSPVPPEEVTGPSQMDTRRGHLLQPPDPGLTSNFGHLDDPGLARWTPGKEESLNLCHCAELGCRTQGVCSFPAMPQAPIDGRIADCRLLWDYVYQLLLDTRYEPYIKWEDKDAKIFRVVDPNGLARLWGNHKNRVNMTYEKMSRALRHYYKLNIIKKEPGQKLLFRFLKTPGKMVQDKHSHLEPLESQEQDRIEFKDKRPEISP
Summary of the method: as §1

ELF5 = target: T11, ELF5 (Homo sapiens, UniProt Q9UKW6-2 1-255); details: protein: recombinant; tags: N-terminal GST; dsDNA, one strand shown
T11 sequence: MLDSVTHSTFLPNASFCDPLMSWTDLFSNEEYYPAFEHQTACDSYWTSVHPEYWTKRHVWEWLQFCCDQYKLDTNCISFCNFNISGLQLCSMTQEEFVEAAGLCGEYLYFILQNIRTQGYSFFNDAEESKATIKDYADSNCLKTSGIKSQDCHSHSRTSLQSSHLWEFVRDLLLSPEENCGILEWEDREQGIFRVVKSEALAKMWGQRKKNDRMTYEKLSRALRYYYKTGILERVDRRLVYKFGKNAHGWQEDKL
Summary of the method: as §1

ETV3 = target: T12, ETV3 (Homo sapiens, UniProt P41162-2 1-143); details: protein: recombinant; tags: N-terminal GST; dsDNA, one strand shown
T12 sequence: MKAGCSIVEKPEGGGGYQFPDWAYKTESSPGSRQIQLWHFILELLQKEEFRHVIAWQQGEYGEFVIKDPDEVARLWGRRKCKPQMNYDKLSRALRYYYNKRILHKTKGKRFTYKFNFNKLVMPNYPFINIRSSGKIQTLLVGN
Summary of the method: as §1

ETV6 = ETV6 (Homo sapiens, UniProt P41212 1-452); details: protein: recombinant; tags: N-terminal GST; dsDNA, one strand shown
Summary of the method: as §1

Chain of ETV1 (P50549 whole entry): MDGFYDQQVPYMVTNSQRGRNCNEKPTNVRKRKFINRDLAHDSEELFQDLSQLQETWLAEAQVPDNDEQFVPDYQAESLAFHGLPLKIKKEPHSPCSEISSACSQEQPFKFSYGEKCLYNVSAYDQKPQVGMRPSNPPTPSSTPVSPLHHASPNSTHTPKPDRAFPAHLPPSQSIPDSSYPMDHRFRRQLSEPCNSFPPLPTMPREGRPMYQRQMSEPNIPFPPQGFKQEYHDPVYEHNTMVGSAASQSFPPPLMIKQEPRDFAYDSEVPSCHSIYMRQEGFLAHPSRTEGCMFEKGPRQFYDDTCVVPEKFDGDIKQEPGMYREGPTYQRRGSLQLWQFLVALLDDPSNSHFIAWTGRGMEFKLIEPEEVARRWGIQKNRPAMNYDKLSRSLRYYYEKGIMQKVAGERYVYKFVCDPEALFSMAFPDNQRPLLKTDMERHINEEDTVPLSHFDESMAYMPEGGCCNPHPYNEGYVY
Chain of ETV5 (P41161 whole entry): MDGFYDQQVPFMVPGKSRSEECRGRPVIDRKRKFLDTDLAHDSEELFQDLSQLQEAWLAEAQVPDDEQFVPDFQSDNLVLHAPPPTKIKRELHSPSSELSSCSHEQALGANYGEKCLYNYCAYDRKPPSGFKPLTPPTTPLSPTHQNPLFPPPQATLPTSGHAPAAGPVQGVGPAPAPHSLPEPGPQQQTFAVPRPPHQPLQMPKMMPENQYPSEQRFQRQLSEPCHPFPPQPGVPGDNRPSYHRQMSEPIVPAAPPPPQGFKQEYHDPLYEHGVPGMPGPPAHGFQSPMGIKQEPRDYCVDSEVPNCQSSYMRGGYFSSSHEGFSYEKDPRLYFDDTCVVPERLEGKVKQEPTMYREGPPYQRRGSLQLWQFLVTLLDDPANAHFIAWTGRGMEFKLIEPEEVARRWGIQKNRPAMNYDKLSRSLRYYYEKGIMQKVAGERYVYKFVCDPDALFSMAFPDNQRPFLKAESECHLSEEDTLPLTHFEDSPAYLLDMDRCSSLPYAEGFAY
Chain of HSF1 (Q00613 whole entry): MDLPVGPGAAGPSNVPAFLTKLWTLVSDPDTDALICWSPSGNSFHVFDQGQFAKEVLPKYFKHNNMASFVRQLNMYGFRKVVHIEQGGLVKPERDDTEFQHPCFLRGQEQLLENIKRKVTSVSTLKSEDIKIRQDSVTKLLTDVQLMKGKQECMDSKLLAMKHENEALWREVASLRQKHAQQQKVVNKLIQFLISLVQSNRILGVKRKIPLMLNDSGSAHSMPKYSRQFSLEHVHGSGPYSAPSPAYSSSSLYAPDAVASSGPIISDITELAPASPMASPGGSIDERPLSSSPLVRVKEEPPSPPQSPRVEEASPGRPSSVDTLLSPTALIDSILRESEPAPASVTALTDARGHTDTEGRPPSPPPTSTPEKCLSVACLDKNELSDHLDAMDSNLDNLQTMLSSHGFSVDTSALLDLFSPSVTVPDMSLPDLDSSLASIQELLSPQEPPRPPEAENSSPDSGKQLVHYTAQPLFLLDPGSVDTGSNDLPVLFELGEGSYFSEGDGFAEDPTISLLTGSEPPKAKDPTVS
Chain of ELF4 (Q99607 whole entry): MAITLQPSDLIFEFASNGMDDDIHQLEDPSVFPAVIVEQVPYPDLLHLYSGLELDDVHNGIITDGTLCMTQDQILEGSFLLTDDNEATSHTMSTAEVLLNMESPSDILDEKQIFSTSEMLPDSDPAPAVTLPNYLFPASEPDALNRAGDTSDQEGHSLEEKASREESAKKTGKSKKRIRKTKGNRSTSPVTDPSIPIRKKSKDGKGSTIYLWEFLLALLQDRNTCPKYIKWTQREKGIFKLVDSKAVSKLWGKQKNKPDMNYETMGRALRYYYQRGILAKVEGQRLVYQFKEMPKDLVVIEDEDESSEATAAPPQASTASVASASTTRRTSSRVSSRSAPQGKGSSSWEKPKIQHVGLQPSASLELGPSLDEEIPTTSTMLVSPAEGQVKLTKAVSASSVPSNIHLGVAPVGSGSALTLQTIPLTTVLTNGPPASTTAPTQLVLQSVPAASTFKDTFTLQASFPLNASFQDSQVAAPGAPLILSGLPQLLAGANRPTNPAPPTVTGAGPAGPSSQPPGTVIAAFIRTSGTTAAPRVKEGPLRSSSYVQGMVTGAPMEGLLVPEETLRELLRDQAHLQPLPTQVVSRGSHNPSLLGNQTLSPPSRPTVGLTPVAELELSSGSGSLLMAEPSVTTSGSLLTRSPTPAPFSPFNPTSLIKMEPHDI
Chain of ETV6 (P41212 whole entry): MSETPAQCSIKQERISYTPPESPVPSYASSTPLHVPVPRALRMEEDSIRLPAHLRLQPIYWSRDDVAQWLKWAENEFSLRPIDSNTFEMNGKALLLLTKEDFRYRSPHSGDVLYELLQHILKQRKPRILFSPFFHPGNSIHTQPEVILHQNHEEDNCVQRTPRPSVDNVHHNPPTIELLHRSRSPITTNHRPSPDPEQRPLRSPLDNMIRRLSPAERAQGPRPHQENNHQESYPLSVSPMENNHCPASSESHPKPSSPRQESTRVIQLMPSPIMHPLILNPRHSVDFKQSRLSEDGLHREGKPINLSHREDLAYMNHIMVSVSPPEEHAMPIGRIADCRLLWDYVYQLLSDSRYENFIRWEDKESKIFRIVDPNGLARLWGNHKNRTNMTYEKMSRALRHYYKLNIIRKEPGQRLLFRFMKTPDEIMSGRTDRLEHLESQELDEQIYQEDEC
Chain of CRX (O43186 whole entry): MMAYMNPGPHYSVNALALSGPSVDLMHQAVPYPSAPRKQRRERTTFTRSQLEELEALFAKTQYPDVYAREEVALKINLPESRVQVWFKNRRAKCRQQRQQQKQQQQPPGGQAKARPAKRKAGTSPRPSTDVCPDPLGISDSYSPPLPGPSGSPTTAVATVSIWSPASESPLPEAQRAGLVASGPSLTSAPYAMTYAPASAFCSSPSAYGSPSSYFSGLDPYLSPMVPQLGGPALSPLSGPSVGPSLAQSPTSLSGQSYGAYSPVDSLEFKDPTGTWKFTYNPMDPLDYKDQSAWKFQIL

Sequence	binding signal (FEV)	binding signal (ETV5)	binding signal (HSF1)	binding signal (SPIC)	binding signal (ELF4)	binding signal (ELK4)	binding signal (ETV2)	binding signal (ELF3)	binding signal (CRX)	binding signal (ETV1)	binding signal (ERF)	binding signal (ETV3L)	binding signal (ETS2)	binding signal (SPDEF)	binding signal (ETV7)	binding signal (ELF5)	binding signal (ETV3)	binding signal (ETV6)
CCTATC	1.16 fold enrichment (6-mer frequency, TF over GST control)	1.14 fold enrichment (6-mer frequency, TF over GST control)	1.06 fold enrichment (6-mer frequency, TF over GST control)	1.1 fold enrichment (6-mer frequency, TF over GST control)	1.16 fold enrichment (6-mer frequency, TF over GST control)	1.14 fold enrichment (6-mer frequency, TF over GST control)	1.08 fold enrichment (6-mer frequency, TF over GST control)	1.23 fold enrichment (6-mer frequency, TF over GST control)	1.15 fold enrichment (6-mer frequency, TF over GST control)	1.16 fold enrichment (6-mer frequency, TF over GST control)	1.17 fold enrichment (6-mer frequency, TF over GST control)	1.22 fold enrichment (6-mer frequency, TF over GST control)	1.2 fold enrichment (6-mer frequency, TF over GST control)	1.29 fold enrichment (6-mer frequency, TF over GST control)	1.3 fold enrichment (6-mer frequency, TF over GST control)	1.12 fold enrichment (6-mer frequency, TF over GST control)	1.2 fold enrichment (6-mer frequency, TF over GST control)	1.12 fold enrichment (6-mer frequency, TF over GST control)
CTAATA	1.16 fold enrichment (6-mer frequency, TF over GST control)	1.21 fold enrichment (6-mer frequency, TF over GST control)	1.55 fold enrichment (6-mer frequency, TF over GST control)	1.29 fold enrichment (6-mer frequency, TF over GST control)	1.18 fold enrichment (6-mer frequency, TF over GST control)	1.1 fold enrichment (6-mer frequency, TF over GST control)	1.24 fold enrichment (6-mer frequency, TF over GST control)	1.16 fold enrichment (6-mer frequency, TF over GST control)	2.09 fold enrichment (6-mer frequency, TF over GST control)	1.22 fold enrichment (6-mer frequency, TF over GST control)	1.27 fold enrichment (6-mer frequency, TF over GST control)	1.2 fold enrichment (6-mer frequency, TF over GST control)	1.18 fold enrichment (6-mer frequency, TF over GST control)	1.25 fold enrichment (6-mer frequency, TF over GST control)	1.24 fold enrichment (6-mer frequency, TF over GST control)	1.08 fold enrichment (6-mer frequency, TF over GST control)	1.06 fold enrichment (6-mer frequency, TF over GST control)	1.13 fold enrichment (6-mer frequency, TF over GST control)
